A selection: hits, their analogues and other compounds. The true share with any hit is near 12%.
Cycloheximide cs – counter-screen for Shiga toxin inhibitors: cycloheximide protein synthesis inhibition. cell reporter, cycloheximide protein synthesis inhibition counterscreen. max response, %. 300,000 tested, 12% active; in the data active = max response mostly above about 13%, no sharp cut-off; inactive = mostly below about 14%; also: read at 38.3 µM for the half of the compounds with a filed dose; 0% is about no effect
Sm TGR inh – inhibitors of Schistosoma mansoni thioredoxin glutathione reductase | Potency, µM (doses to about 114 µM), for the others: top-dose activity change, negative = inhibition, usual class: inhibitors | 360,000 tested, 3% active | purified TGR, DTNB reduction, TNB absorbance 405 nm | Q962Y6 | AID 485364; active = well fitted inhibition curve with a large enough effect; inconclusive = small, poorly fitted or top-dose-only effect; inactive = no such curve, though single readings can be large or run the other way; also: potency is read from the fitted curve at half-maximal effect; % is scaled to controls: 0 for no effect and ±100 for the full control effect; nearly all actives have a fitted effect of over 60% in size
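Kinetic colorimetric format: TGR-catalysed, NADPH-driven DTNB reduction monitored via TNB absorbance. Enzyme dispensed at 20 nM; compound exposure 15 min at room temperature before reaction start.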
Shiga inhibitor – blocks Shiga toxin action in Vero cells. Vero cells, Shiga toxin protein synthesis inhibition reporter. inhibition, % at 38.7 µM. 290,000 tested, 9.2% active; in the data active = inhibition mostly above about 28%, no sharp cut-off; inactive = mostly below about 43%; also: 0% is about no effect
FMDV antiviral – foot and mouth disease virus antiviral activity; Potency, µM (top dose mostly 57.9 µM), for inactives: at the highest dose activity change, negative = inhibition, hits mostly inhibitors; 410,000 tested, 1.2% active; AID 1159524; FMDV antiviral cell-based qHTS; calls by dose curve; tested in HEK293T cells; also: read-out not given here; potency is read from the fitted curve at half-maximal effect; % is scaled to controls: 0 for no effect and ±100 for the full control effect; nearly all actives have a fitted effect of over 45% in size
Active calls of the source: *; ? = inconclusive; / = no result shown; [ ] = another dose, or the depositor's remark.

SMILES	Cycloheximide cs	Sm TGR inh	Shiga inhibitor	FMDV antiviral
CCOc1ccc(NC2=C(OC)C(=O)c3ccccc3C2=O)cc1	20*	-5%	61*	-26%
CN1C2CCC1CC(OC(=O)C(O)c1ccccc1)C2 (centres undefined)	/	/	/	-9%
COc1cccc(Cn2c(CNS(=O)(=O)c3ccc(F)c(Cl)c3)nc3cccnc32)c1	/	14%	/	46%
CSc1ccccc1C(=O)N1CCc2ccccc2C1	16*	8%	46	31%
O=C(c1ccco1)N1CCN(Cc2c(F)cccc2Cl)CC1	39*	-37%	50*	54%
CC(=O)Nc1ccc(/C=C/c2ccc3cccc([N+](=O)[O-])c3n2)cc1	23*	2%	75*	-14%
Cc1sc2ncn(CC(=O)N3CCN(c4ccc(F)cc4)CC3)c(=O)c2c1S(=O)(=O)N1CCCCC1	/	2%	/	-14%
NC(=O)c1nsc(C(=O)N(c2ccc(F)cc2)C(C(=O)NCC2CCCO2)c2c[nH]c3ccccc23)c1N (centres undefined)	-3	25µM*	23	12%
O=[N+]([O-])c1ccc(S(=O)(=O)NCCN2CCOCC2)cc1	2	13%	51*	1%
Cc1ccc(S(=O)(=O)C(CNC(=O)C(=O)NCc2ccc(Cl)cc2)c2ccco2)cc1 (centres undefined)	/	?	/	-9%
CC(C)c1c(C(=O)N(C)C2CCN(C)CC2)cnn1-c1nccc(-c2ccco2)n1	/	/	/	-4%
CCOc1cccc2cc(-c3csc(NC(=O)CCC(=O)NCCCN4CCC(C)CC4)n3)c(=O)oc12	41*	-15%	83*	/
CC(=O)c1nnn(-c2ccccc2C#N)c1C	-1	2%	-4	1%
O=C(C1=C[C@@H](c2ccc(Br)cc2)C[C@@H](OCc2ccc(CO)cc2)O1)N1CCN(Cc2ccccc2)CC1	1	25µM*	-12	?
Cc1ccc(NCc2cccn2-c2nnc(N3CCC(C(=O)NCc4ccc(F)cc4)CC3)s2)cc1	/	-20%	/	-22%
O=C(c1cnccn1)N1CCc2c([nH]c3ccccc23)C1c1cccc(Cl)c1 (centres undefined)	12*	-12%	27*	-19%
CC(=O)Cc1nsc(NC(=O)c2ccco2)n1	-1	45µM*	2	25%
Cc1csc(/C(=N/OC(=O)c2ccco2)C(N)=O)n1	6	4µM*	-4	-13%
Cn1c(-c2ccc(N)cc2)nc2ccccc21	56*	2%	75*	39%
CCOc1ccc(NC(=O)Cn2c(=O)nc(-c3ccccc3)c3ccccc32)cc1	/	0%	/	0%
CCOC(=O)C1CCN(Cc2nc3ccc([N+](=O)[O-])cc3c(=O)n2-c2ccc(OC)cc2OC)CC1	8	32µM*	-10	-10%
COc1ccccc1N1CCN(c2nnc(-c3ccc(F)cc3)c3ccccc23)CC1	2	-1%	-12	20µM*
CCN1/C(=C/c2ccc3cc(C)ccc3[n+]2CC)Sc2cc(C)ccc21	2	2%	-21	?
Cc1ccc(C)c(NC(=O)CN2C(=O)CCc3cc(S(=O)(=O)N4CCCCC4)ccc32)c1	/	-6%	/	18%
CCc1ccc(OCC(=O)Nc2nnc(-c3ccco3)s2)cc1	-3	27%	-4	21%
SMILES	Cycloheximide cs	Sm TGR inh	Shiga inhibitor	FMDV antiviral
COC(=O)N/N=C/c1cn(Cc2ccc(F)cc2)c2ccccc12	8	-20%	7	-10%
CC(C)c1ccc(N(C(=O)c2snc(C(N)=O)c2N)C(C(=O)NC2CCCC2)c2ccncc2)cc1 (centres undefined)	15*	0%	27	-3%
COc1ccc(C(=O)NCCc2ccccc2)cc1[N+](=O)[O-]	32*	4%	50*	40%
CC(C)OCCCNC(=O)c1cc2c(-c3ccc(Cl)cc3)nn(C)c2s1	/	2%	/	-27%
CSc1ccc(CNC(=O)C2CCCN(S(=O)(=O)N(C)c3ccc(F)cc3)C2)cc1 (centres undefined)	/	-4%	/	?
CCOC(=O)Cn1c(=O)c2c(nc(N3CCOCC3)n2Cc2ccccc2)n(C)c1=O	/	-4%	/	-21%
COc1ccc(OCC(=O)Nc2cccc(C(C)=O)c2)cc1	-1	-14%[11.4 µM]	-9	9%
C=CCC(CC(O)COCCC)C(=O)NNC(=S)Nc1ccccc1 (centres undefined)	36*	-4%	71*	62%
CCOC(=O)c1c(C)[nH]c(C)c1S(=O)(=O)N1CCCC(C(=O)N2CCN(c3ccc(Cl)cc3)CC2)C1 (centres undefined)	/	7%	/	-8%
O=C(c1ccccc1)c1cc2ccccc2oc1=O	37	0%	60*	30%
Cc1cccc(OCC(=O)NNC(=O)C2CCN(c3ncnc4sc(C)c(C)c34)CC2)c1	/	1%	/	28µM*
COc1ccc(CC(=O)Nc2nc(-c3ccc(OC)c(OC)c3)cs2)cc1OC	-3	10%	25	?
COc1ccc(OC)c(C(=O)c2coc3ccc(OCC(=O)O)cc23)c1	-5	-12%	-1	-16%
Cc1cc(C)c(/C=C/c2onc(C)c2S(=O)(=O)N2CCC(C(=O)N3CCN(c4ccccc4)CC3)CC2)c(C)c1	/	3%	/	-5%
Cc1ccc(/C=C/C(=O)CCC(=O)O)cc1	35*	3%	64*	18%
O=C(O)COc1ccc(/C=C/c2ccc3cccc([N+](=O)[O-])c3n2)cc1	-2	-3%	13	0%
c1ccc2c(c1)NC1(CCCC1)n1c-2nc2ccccc21	27*	-24%	92*	/
COc1ccccc1CCNC(=O)C1CCC(=O)N(Cc2cccc(F)c2)C1 (centres undefined)	20*	-19%	37*	24%
Cc1cc(OCC(=O)Nc2ccc(N3CCN(C(=O)c4ccco4)CC3)cc2)cc(C)c1Cl	-2	0%	-11	6.3µM*
Cc1c(CCOC(=O)CC23CC4CC(CC(C)(C4)C2)C3)sc[n+]1CC(=O)c1ccccc1	-2	-2%	3	28µM*
CCOC(=O)c1c(C)[nH]c(C)c1S(=O)(=O)N1CCN(c2ccccc2OC)CC1	/	-9%	/	20%
O=C(NCc1cccs1)C1CCN(C(=O)N2CCOc3ccc(Cl)cc32)CC1	/	3%	/	-10%
O=C(C1=C[C@H](c2ccc(C(F)(F)F)cc2)C[C@H](OCCCCO)O1)N1CCN(Cc2ccccc2)CC1	-1	35µM*	-11	-19%
Cc1oc2ccc(O)cc2c1C(=O)OC(C)C	22*	-1%	55	/
COc1ccc(C2C(C(=O)Nc3cccnc3)=C(C)Nc3nc(SCc4ccccc4)nn32)cc1 (centres undefined)	/	-12%	/	5%
SMILES	Cycloheximide cs	Sm TGR inh	Shiga inhibitor	FMDV antiviral
Cc1ccc(S(=O)(=O)NCc2ccccc2)cc1C(=O)NC1CCC(C)CC1 (centres undefined)	12*	-11%	55*	27%
O=C(NNC(=S)Nc1ccc(F)cc1F)c1ccco1	33*	-18%	27	0%
O=C(NCc1ccc2c(c1)OCO2)c1ccc2c(c1)N(Cc1ccccc1F)C(=O)c1ccccc1S2=O (centres undefined)	/	3%	/	-2%
CCc1nc2nc(C)c(NS(=O)(=O)c3ccc(C)cc3)c(=O)n2[nH]1	/	1%	/	-2%
O=C1c2ccccc2NC2(CCCCC2)N1N=C1CCCCC1	60*	3%	44*	-12%
CC(OC(=O)C1=Cc2ccccc2OC1)C(=O)NCc1ccco1 (centres undefined)	23*	-17%	42	-6%
O=C(NCC1CCCO1)c1nn2c(C(F)(F)F)cc(-c3ccco3)nc2c1Cl (centres undefined)	/	/	/	-13%
CCOc1ccc(N/N=C(/C#N)C(N)=O)cc1	31*	0%	46*	48%
Cc1ccc2nc(NC(=O)CSCc3ccccc3)sc2c1	8	-23%	-2	16%
O=C(O)Cc1sc(-c2ccccc2)nc1-c1ccccc1	-3	4%	-9	21%
O=C(O)CCn1c(=O)c2cccn2c2cccnc21	/	-2%	/	-15%
Cc1ccccc1-c1noc(-c2cc3ccccc3oc2=O)n1	/	4%	/	12%
COc1cccc(CN(C)C(=O)c2cc(COc3ccc4ncccc4c3)on2)c1	1	-29%	17	11µM*
O=C(NCCN1C(=O)S/C(=C/c2cccnc2)C1=O)c1cccs1	/	-8%	/	-7%

Compound activity deposited in PubChem BioAssay by National Center for Advancing Translational Sciences (NCATS).
